In ChEMBL document CHEMBL3988442, “University of Dundee, Small-Polar-MMV Screening Library” (2021):
The campaign covered roughly 48,000 compounds. About 13,000 (27%) showed an effect of 50% or more. This is one part of the list.

What follows are compounds tested on Wolbachia pipientis (assay: Anti-Wolbachia Cell-Based Screen). Conditions: 5 µM.
Assay type: functional
Design: scale not given: in the data most compounds retested in dose-response had high values

Row | Compound | Percent Effect [%]
1 | c1ncn(Cc2ccc(CNCc3ccc4c(c3)OCCO4)cc2)n1 | 118.2
2 | NC(=O)c1cc2c(nc1-c1ccoc1)CCC2 | -15.41
3 | CCOC(=O)CCCNC(=O)CN1CCN(c2ncccn2)CC1 | -1.703
4 | CN(C)C(=O)c1ccc(C(C(=O)O)N(C)Cc2ccccc2Cl)cc1 (configuration not stated) | 24.87
5 | COCCN(C)CCN1CC2(CCN(C3CCCOC3)CC2)OC1=O (configuration not stated) | -0.4921
6 | O=C(O)c1ncccc1OCC(F)(F)F | 2.885
7 | Cc1cc(C)n(CC2CCCCN2CC(=O)Nc2c(C)n[nH]c2C)n1 (configuration not stated) | 1.6
8 | CN(C)C(=O)N1CCOCC2(CCN(c3ccccn3)C2)C1.O=C(O)C(F)(F)F (configuration not stated) | -12.67
9 | CCN(C)S(=O)(=O)N1CCCC(c2cccc(C(=O)O)c2)C1 (configuration not stated) | 10.58
10 | CN(C)CCn1c([C@H]2CCCO2)cc2cccnc21 | 104.2
11 | Cc1ccc(C(=O)N2CCO[C@H]3[C@H](OCCN(C)C)CC[C@@H]32)o1.O=C(O)C(F)(F)F | 8.027
12 | Cc1ccc2[nH]c(=O)cc(C(=O)N[C@@H]3C[C@@H](CO)N(C)C3)c2c1 | 108.3
13 | CCC(=O)N1CCC2(COCc3c(C)nc(NCc4ccco4)nc32)C1 (configuration not stated) | 0.949
14 | CC(=O)N1CCCC1C(=O)NCCOc1c(C)cccc1C (configuration not stated) | 70.88
15 | CC(C)[C@@H]1CN(Cc2ccccn2)C[C@H]1NS(=O)(=O)N(C)C | -0.7917
16 | O=C(CCc1ccco1)N1CCc2[nH]nc(COc3ccccc3)c2C1 | 91.35
17 | COc1ccc(C(=O)C2CCCN(c3cc(N)ncn3)C2)c(C)c1 (configuration not stated) | -12.01
18 | NC(=O)C(CNC(=O)CCc1ccccc1)Cc1ccc(F)cc1 (configuration not stated) | 119.3
19 | CCCC(=O)N1CCC2(CC1)COC2 | -43.8
20 | Cc1cc(C)nc(C2CCCN2C(=O)c2coc(C)n2)n1 (configuration not stated) | 95.19
21 | COc1ccc(C2(C(=O)NCc3c(C)ncc4c3CCNC4)CC2)cc1 | -10.04
22 | Fc1ccc(C2(NCc3ccccc3)CCOCC2)cc1 | -10.48
23 | Cc1cccc(=O)n1CCCNc1nc(N(C)C)nc2c1CCNCC2 | -26.54
24 | Cc1cc(C2CCCN(C(=O)c3cnccn3)C2)ccn1 (configuration not stated) | -6.489

Row | Compound | Percent Effect [%]
25 | Cc1n[nH]c(C)c1Sc1ccccc1NC(=O)N1CCOCC(O)C1 (configuration not stated) | -4.124
26 | Cl.c1cnc(N2CCCC(NCc3cccc4c3OCCO4)C2)nc1 (configuration not stated) | 11.77
27 | O=C(CNC(=O)Nc1cccc(Cl)c1SC(F)F)NC1CC1 | -13.14
28 | CCCc1n[nH]c(=O)n1[C@@H](CC)c1ccccc1 | 92.4
29 | COc1cc(N2CCCC(c3nccn3Cc3cccnc3)C2)ncn1 (configuration not stated) | -16.56
30 | CNC(=O)CN1C(=O)CN(C(=O)COC)CCC(OC)c2ccccc21 (configuration not stated) | 121.9
31 | CC(C)c1noc(CCC(=O)N2CCCC(n3ccnc3)C2)n1 (configuration not stated) | 13.44
32 | Cc1nc(C(=O)NCc2ccc(N3CCNC(=O)C3)c(F)c2)cs1 | -8.487
33 | CCCc1cc(=O)[nH]c(-c2cccc(CN3CCCCCC3)c2)n1 | 2.31
34 | O=C(NC[C@@H]1CCCN1)c1cc(COc2cccc(C(F)(F)F)c2)[nH]n1 | 1.903
35 | CCc1nc2n(n1)CC(NCc1cn(C)nc1-c1cccnc1)CC2 (configuration not stated) | -2.892
36 | COc1ccc(S(=O)(=O)N2CCOC[C@H](Oc3cnccn3)C2)cc1 | -5.156
37 | O=C(O)C(F)(F)F.O=C1CCC2(CCCN(C(=O)c3ccccn3)CC2)N1 (configuration not stated) | -22.06
38 | CCCn1cnnc1CNC(=O)C1COc2ccc(OC)cc2C1 (configuration not stated) | -4.97
39 | COc1cccc2c1OCC(C(=O)NCc1nc3c(s1)CCCC3)C2 (configuration not stated) | -11.26
40 | Cc1nc(O)c2nnn(C[C@H]3CCCN3C(=O)CCC3CCCC3)c2n1 | 2.096
41 | Cc1ccc(NC(=O)C2=CN=S=N2)cc1 | -3.511
42 | N#CCCN(Cc1ccccn1)C(=O)Nc1cccc(F)c1 | 3.903
43 | O=C(NCc1cccc2cccnc12)N1CCC(n2cncn2)CC1 | -5.707
44 | CCN1CC2(CC1=O)CN(C(=O)COC)CCN(S(C)(=O)=O)C2 (configuration not stated) | -10.66
45 | CC(C)CN1CC[C@@H]2[C@@H]1CCN2C(=O)N1CCCC1.O=C(O)C(F)(F)F | -1.369
46 | Cc1nc2c(c(NCC(c3ccccc3C)N(C)C)n1)CCNC2 (configuration not stated) | 96.84
47 | CN(Cc1ccsc1)C(=O)c1nc(N2CCCC2)ncc1Cl | -53.64
48 | O=C(c1n[nH]c2c1CCC2)N1CCCC1c1nc(-c2ccccn2)no1 (configuration not stated) | 14.67

Row | Compound | Percent Effect [%]
49 | Cc1ccc(C)c(CC(=O)Nc2cccc(C(=O)N(C)C)n2)c1 | -5.2
50 | Cc1nc(COC[C@H]2CC[C@H]3[C@H](CCN3C(N)=O)O2)cs1 | -9.234
51 | CC(=O)N1CCOC(c2c(C(=O)NC(C)(C)C)sc3ccccc23)C1 (configuration not stated) | 161.4
52 | Cc1ccc(S(=O)(=O)NC2CNC(=O)C2)cc1C (configuration not stated) | -5.685
53 | O=C(Cn1ccc(=O)[nH]c1=O)Nc1ccccc1F | -14.53
54 | CC(Nc1ncnc2c1CCNC2)c1ccc(C(C)(C)C)cc1 (configuration not stated) | 30.56
55 | Cc1ccc(C(=O)N2CCN(C(=O)Nc3ccccn3)CC2)o1 | 12.27
56 | Cc1cc(C2CCCN(C(=O)c3cccnc3)C2)ccn1 (configuration not stated) | 84.57
57 | CCCc1n[nH]cc1C(=O)N1CCC(c2nccn2CCOC)CC1 | -3.808
58 | CC(C)C(=O)N1CCC([C@@H]2C[C@H](C(F)F)n3ncnc3N2)CC1 | 105.2
59 | N#Cc1ccc(CN2CCCN(CCCn3cncn3)CC2)cc1 | -13.2
60 | CN(C)C(C(=O)N1CCC(C#N)CC1)c1ccccc1F (configuration not stated) | -0.3171
61 | Cc1cnn(CCC(=O)N2CCN(c3nc(C)cs3)CC2)c1 | -7.951
62 | CC(C)NC(=O)N1CCC2(CC1)CN(C(=O)NC(C)C)CCO2 | 117
63 | CCc1nnc2ccc(NCC3(O)CCOCC3)nn12 | -3.397
64 | CSC(C)CCN1CCCn2nc(CNC(=O)C3CCC3)cc2C1 (configuration not stated) | -26.67
65 | CC(C)NC(=O)N1CCC2(CC1)NC(=O)[C@H]1CN(C(=O)N(C)C)C[C@H]12 | -13.82
66 | CC(C)CNC(=O)CSc1nnc(OC(C)C)s1 | 1.156
67 | Cc1ccnc(NC(=O)c2ccc(Br)o2)c1 | -3.231
68 | CCOCCn1c(=O)[nH]c2cc(C(=O)N(C)Cc3cc(C)[nH]n3)ccc21 | 4.063
69 | CCCn1ccc2cc(NC(=O)NCCn3cnnc3CC)ccc21 | -13.76
70 | CCN(CC)c1ncc(Cl)c(C(=O)NC2CC2)n1 | -2.852
71 | Cc1ccc(CN2CCC3(CC2)CC(CC(=O)NC(C)C)CO3)s1.O=C(O)C(F)(F)F (configuration not stated) | 100.2
72 | Cc1nc(-c2cccc(C(=O)O)c2)cc(C2CCCN(C(C)C)C2)n1 (configuration not stated) | 109.5
